For 35 molecules, composite z-score results are on record in PubChem BioAssay.

SMILES strings stand for the structures.

Sequence of Fibroblast growth factor 2 (Homo sapiens) (P09038 whole entry, looked up): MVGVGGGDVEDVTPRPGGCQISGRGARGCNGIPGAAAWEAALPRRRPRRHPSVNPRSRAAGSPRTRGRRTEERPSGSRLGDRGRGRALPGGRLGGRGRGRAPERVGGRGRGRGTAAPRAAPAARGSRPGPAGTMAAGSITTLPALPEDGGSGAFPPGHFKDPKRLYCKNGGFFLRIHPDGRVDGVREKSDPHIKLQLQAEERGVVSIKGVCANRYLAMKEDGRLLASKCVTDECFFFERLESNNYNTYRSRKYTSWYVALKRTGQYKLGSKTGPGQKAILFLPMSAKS

This assay concerns the target Fibroblast growth factor 2 (Homo sapiens) (UniProt P09038). Nature of the assay: basic fibroblast growth factor binding to printed compounds – biochemical, small-molecule microarray, 635/667 nm fluorescence, primary screen (AID 1133). To be noted: FGF2, fluorescence 635/667, higher = more signal.
Molecule `COC(=O)c1c2oc(c1C(=O)OC)C(=O)N(Cc1ccccc1)Cc1cn(nn1)C[C@H](Cc1ccccc1)NC(=O)N[C@H](CO)CC2` had a composite z-score of -0.107.
Take `O=C1O[C@H](c2ccccc2)[C@H](c2ccccc2)N2[C@H]1[C@@H](C(=O)Nc1nc3ccccc3s1)[C@]1(C(=O)Nc3ccc(C#CC4(O)CCCCCC4)cc31)[C@H]2c1ccccc1OCCO`: the composite z-score is 0.903.
Take `O=C1O[C@@H](c2ccccc2)[C@@H](c2ccccc2)N2[C@@H](c3ccccc3OCCO)[C@]3(C(=O)Nc4ccc(C#CCCO)cc43)[C@@H](C(=O)N3CCCCCCC3)[C@H]12`: the composite z-score was 1.14.
For `CC(C)N1CC=CC23O[C@@H]4C=CCOC(=O)[C@@H]4[C@H]2C(=O)N(CCCO)[C@@H]3C1=O` (stereo not given in full) the value was -0.849.
Molecule `COc1ccc([Si](C)(C)[C@@H]2[C@@H](CC(=O)N(CCO)Cc3ccccc3)O[C@]3(C(=O)N(Cc4cccc(N5CCOC5=O)c4)c4ccccc43)[C@H]2C)cc1` had a composite z-score of 0.393.
Molecule `COC(=O)[C@@]1(Cc2ccc(F)cc2)[C@H]2c3cc(C(=O)N4CCCC4)n(CCN4CNCC4=O)c3C[C@H]2CN1C(=O)c1ccccc1` came in with a composite z-score of -0.841.
The figure for `C=C[C@@H](COC(C)=O)N(C(=O)OC(C)(C)C)S(=O)(=O)c1ccc(Br)cc1` is 1.89; for `CN(C)C(=O)[C@]1(CCS(=O)(=O)c2ccccc2)N=C(c2ccc(OCCCO)cc2)O[C@@H]1c1ccccc1N=[N+]=[N-]` it is 0.943.
In the case of `O=C1NC(=O)C2C1C=CC(C(O)c1ccco1)N2Nc1ccccn1` (stereo not given), the composite z-score is -0.127.
Take `C=CC[C@]1(C(=O)NCCN2CCOCC2)N=C(c2ccc(OCCCO)cc2)O[C@H]1c1ccccc1CN=[N+]=[N-]`: the composite z-score worked out at 1.68.
The figure for `CCOC(=O)C[C@H]1[C@H](OC(=O)c2ccccc2-c2ccccc2)[C@@H](NC(=O)c2ccc(-c3ccccc3)cc2)c2cc(OCCCO)ccc2N1C(=O)c1ccc2ccccc2n1` is 0.496.
The figure for `CCCC[C@@H](O)C1=C(COc2ccccc2)C[C@H]2C(=O)N(C)C(=O)[C@H]2[C@H]1CO` is -0.16; for `COCCOC(=O)N1C(=O)[C@@]2(c3cc(C#Cc4ccc(OC)cc4)ccc31)[C@H](C(=O)Nc1nc3ccccc3s1)[C@H]1C(=O)O[C@H](c3ccccc3)[C@H](c3ccccc3)N1[C@@H]2c1ccc(O)cc1` it is 1.09; for `COC1OC[C@]2(C)[C@H]3C4=C(CN2C(=O)OC(C)(C)C)[C@H](C)C(CO)C(CO)C4CC[C@@H]13` (stereo not given in full) it is -0.636.
Turning to `COCCCNC(=O)[C@]1(CCS(=O)(=O)c2ccccc2)N=C(c2ccc(OCCCO)cc2)O[C@@H]1c1ccccc1N=[N+]=[N-]`, the composite z-score is -0.138.
`CCCNC(=O)[C@@]1(c2ccc([N+](=O)[O-])cc2)CC(=O)N(C2CCCCC2)[C@@H]1c1ccc(CO)cc1`: the composite z-score came to 1.66.
Turning to `[N-]=[N+]=NCc1ccccc1C[C@@]1(C(=O)N2CCOCC2)N=C(c2ccc(OCCCO)cc2)O[C@@H]1c1ccccc1`, the composite z-score was 0.399.
Consider `NC(N)=NCCCn1cc(CNC(=O)[C@@H](N)Cc2ccccc2)nn1`, for which the composite z-score is 0.943.
With `COC(=O)[C@@]1(Cc2ccc(OC)cc2)[C@H]2c3cc(C(=O)N(C)C)n(CCO)c3C[C@H]2CN1C(=O)c1ccccc1`, the composite z-score is -0.545.
Molecule `COCCCNC(=O)[C@@]1(Cc2ccccc2CN=[N+]=[N-])N=C(c2ccc(OCCCO)cc2)O[C@H]1c1ccccc1` had a composite z-score of 0.14.
For `C=C[C@@H](OC)[C@H](OC(=O)Nc1ccc(SC)cc1)c1ccc(O)c(F)c1` the value was 0.207; for `CCCCCCCCCCC(O)C1C=CC2C(=O)N(C)C(=O)C2N1Nc1ccc([N+](=O)[O-])cc1[N+](=O)[O-]` (stereo not given), -0.597; for `O=C(NCc1ccccc1)[C@@H]1c2ccccc2C(=O)N(Cc2ccccc2C(F)(F)F)[C@H]1c1ccc(CO)cc1`, -0.133.
`COCCOC(=O)N1C(=O)[C@@]2(c3cc(C#CCCO)ccc31)[C@H](C(=O)Nc1nc3ccccc3s1)[C@H]1C(=O)O[C@H](c3ccccc3)[C@H](c3ccccc3)N1[C@@H]2c1ccccc1OCCO` came in with a composite z-score of 0.69.
For `COCCOC(=O)N1C(=O)[C@@]2(c3cc(C#CCC(C(=O)OC)C(=O)OC)ccc31)[C@H](C(=O)N1CCc3cc(OC)c(OC)cc3C1)[C@H]1C(=O)O[C@H](c3ccccc3)[C@H](c3ccccc3)N1[C@@H]2c1ccc(OCCO)cc1` the value was 1.45; for `COc1ccc(CCNC(=O)[C@@]2(Sc3ccc(C)cc3)CC(=O)N(C3Cc4ccccc4C3)[C@@H]2c2ccc(CO)cc2)cc1`, 2.16; for `CC1=C([C@H](O)CCc2ccccc2)[C@H](CO)[C@@H]2C(=O)N(C)C(=O)[C@@H]2C1`, 0.227.
The figure for `COc1ccccc1CN1C(=O)c2ccccc2[C@@]2(Cc3ccccc3N(CC(F)(F)F)C2=O)[C@@H]1c1ccc(CO)cc1` is 0.731; for `CC(C)(C)OC(=O)CC[C@]1(C(=O)NCc2ccccc2)N=C(c2ccc(OCCCO)cc2)O[C@H]1c1ccccc1CN=[N+]=[N-]` it is 1.75.
`O=C(NCC(F)(F)F)[C@@H]1c2ccccc2C(=O)N(Cc2ccc(OC(F)(F)F)cc2)[C@H]1c1ccc(CO)cc1` registered a composite z-score of 0.45.
In turn, `COc1ccc([Si](C)(C)[C@H]2[C@H](CCn3cc([C@H](O)c4ccccc4)nn3)O[C@@]3(C(=O)N(Cc4ccc(N5C(=O)c6cccc7cccc5c67)cc4)c4ccccc43)[C@@H]2C)cc1` registered a composite z-score of 0.768.
For `CCCCCCc1nc(C2CC2)cc2c1[Si](C(C)C)(C(C)C)O[C@H]2c1ccccc1` the value was 0.248.
The figure for `COc1cc2c(cc1OC)CN(C(=O)[C@@H]1[C@H]3C(=O)O[C@H](c4ccccc4)[C@H](c4ccccc4)N3[C@H](c3ccc(OCCO)cc3)[C@@]13C(=O)Nc1ccccc13)CC2` is 1.26; for `CCOC(=O)C[C@H]1[C@H](OC(=O)c2ccc(C(=O)c3ccccc3)cc2)[C@@H](NC(=O)Cc2ccc(OC)cc2)c2cc(OCCCO)ccc2N1C(=O)c1ccccc1` it is 0.23.
Turning to `Cc1cc(C)c(C(O)C2C=CC3C(=O)NC(=O)C3N2Nc2ccc(Cl)cc2Cl)c(C)c1` (stereo not given), the composite z-score was found to be 0.752.
